FBW7 act = human FBW7 E3 ligase activation, primary screen. AlphaScreen FBW7–phospho-cyclin E peptide binding, activator screen. Q969H0. normalized activity (activation), % at 26.1 µM. actives 0.13% (n = 650,000); in the data active = normalized activity above about 1.9%;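 note: purified mutant Fbw7 with reduced substrate affinity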
Target sequence (Q969H0 whole entry, looked up): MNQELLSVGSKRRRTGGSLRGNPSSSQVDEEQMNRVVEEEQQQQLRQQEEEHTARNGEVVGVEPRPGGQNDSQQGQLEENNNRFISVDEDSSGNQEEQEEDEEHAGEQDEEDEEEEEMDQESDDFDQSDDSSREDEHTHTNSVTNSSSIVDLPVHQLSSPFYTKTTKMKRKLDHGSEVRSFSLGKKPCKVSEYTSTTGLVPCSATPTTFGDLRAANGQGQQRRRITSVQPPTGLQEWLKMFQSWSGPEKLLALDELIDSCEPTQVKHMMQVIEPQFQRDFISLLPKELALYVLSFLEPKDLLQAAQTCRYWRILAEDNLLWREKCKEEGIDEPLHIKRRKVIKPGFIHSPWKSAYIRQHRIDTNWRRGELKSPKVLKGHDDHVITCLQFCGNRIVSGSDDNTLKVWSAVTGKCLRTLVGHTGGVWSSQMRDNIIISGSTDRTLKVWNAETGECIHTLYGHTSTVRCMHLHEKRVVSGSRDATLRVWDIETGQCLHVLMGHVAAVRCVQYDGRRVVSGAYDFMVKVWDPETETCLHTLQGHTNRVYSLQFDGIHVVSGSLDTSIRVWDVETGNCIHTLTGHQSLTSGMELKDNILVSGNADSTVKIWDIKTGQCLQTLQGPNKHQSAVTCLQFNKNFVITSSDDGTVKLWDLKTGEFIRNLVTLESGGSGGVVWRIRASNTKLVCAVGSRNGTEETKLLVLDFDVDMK
TEAD-YAP block = TEAD-YAP interaction inhibition; HEK-TIYL cells, TEAD-Gal4/YAP UAS-luciferase luminescence; inhibition, % at 9.12 µM; actives 1.4% (n = 640,000); AID 1259422; in the data active = inhibition above about 32%
MITF inh = human MITF inhibition, primary screen | O75030 | inhibition, % at 2.6 µM | AlphaScreen MITF homodimerization, bead proximity signal | actives 0.91% (n = 650,000); in the data active = inhibition above about 50%
GPR151 activ = activates the human receptor GPR151 | Q8TDV0 | PathHunter beta-arrestin GPR151 cells, luminescence | activation, % at 11.2 µM | actives 1% (n = 650,000); in the data active = activation above about 4.9%
GPR151 confirm = confirmation of human GPR151 activators | shares compounds with GPR151 activ | GPR151 PathHunter beta-arrestin cells, luminescence, 90 min; % of EA-reagent control over plate median | activation, % at 11.2 µM | 6,700 tested, under 10 active | AID 1508609;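 active = mean percent activation across replicates above the confirmation screen cutoff of 4.91%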
GPR119 counter = activates human GPR119 in a GPR151 counter-screen | shares compounds with GPR151 activ | GPR119 PathHunter beta-arrestin cells, luminescence, 90 min; 0 = compound-well median, 100 = enzyme-acceptor control | activation, % at 11.2 µM | actives 0.3% (n = 6,700) | AID 1508611;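 active = mean percent activation in the counterscreen above 29.09%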;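 note: counterscreen on off-target GPR119 to flag nonselective hits from the GPR151 activator screen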
Numbers stand for hits; n = inactive; x = no result shown; ! = not active in a repeat. Rows were chosen to be rich in hits. Some 3.5% of all compounds tested hit in one or more screens of this group.

SMILES | FBW7 act | TEAD-YAP block | MITF inh | GPR151 activ | GPR151 confirm | GPR119 counter
COc1ccc(C(=O)Nc2cccc(-c3nc4ncccc4o3)c2C)cc1OC | n | n | n | 5.5 | n | n
CCOC(=O)c1ccccc1NC(=O)CN(c1ccc(Cl)c(Cl)c1)S(C)(=O)=O | n | n | n | 18.3 | n | n
COc1ccccc1N1CCN(C(=O)CSc2nc(N)cc(=O)[nH]2)CC1 | n | n | n | n | x | x
CC(C)C[C@H]1NC(=O)[C@@H]2C[C@H](NC(=O)Nc3cccc(F)c3)CN2C1=O | n | n | n | n | x | x
O=C1OC(c2ccc(Cl)c(Cl)c2)=N/C1=C\c1ccccc1 | n | n | n | n | x | x
CCn1ncc(C2=NOC(C(=O)Nc3cc(C)on3)C2)c1C (stereo not given) | n | n | n | n | x | x
O=C(Cc1cccs1)NCC1(c2ccc(F)cc2)CC1 | n | n | n | 12 | n | n
CCSCCOC(=O)C1=C(C)N(C)C(=O)NC1c1c(F)cccc1Cl (stereo not given) | n | n | n | n | x | x
Cc1cc(C(=O)N/N=C\c2cc(C(C)(C)C)ccc2O)n[nH]1 | n | n | n | n | x | x
CC1CCCCN1c1nc2c(S(=O)(=O)c3ccccc3)nnn2c2ccccc12 (stereo not given) | n | n | n | n | x | x
CCOc1ccc2[nH]c(O)c(N=NC(N)=S)c2c1 | n | n | n | n | x | x
CN(CC(=O)NC1CCCCCC1)S(=O)(=O)c1ccccc1 | n | n | n | 8.6 | n | n
OC1(c2cccc(F)c2)CCN(Cc2ccncc2)CC1 | n | n | n | 6.1 | n | n
CC(C)NC(=O)CCCCCn1nnc2ccccc2c1=O | n | n | n | n | x | x
COC(=O)CN(c1ccccc1OC)S(=O)(=O)c1ccc(OC)cc1 | n | n | n | 7.1 | n | n
O=[N+]([O-])c1ccccc1S(=O)(=O)N1CCN(Cc2cccc(Br)c2)CC1 | n | n | n | n | x | x
COc1ccc(C(=O)Nc2ccc(NC(=O)c3cccc(OC)c3)nc2)cc1 | n | n | n | n | x | x
O=C(N/N=C/c1cc([N+](=O)[O-])cc([N+](=O)[O-])c1O)c1ccncc1 | n | n | n | n | x | x
Oc1ccccc1-c1csc(Nc2ccccn2)n1 | n | n | n | 7.6 | n | n
CC(C)(S)C(N)C(=O)O (stereo not given) | n | n | n | 5.1! | n | n
Fc1cccc(F)c1CN1CCOCC1 | n | n | n | n | x | x
COc1ccc(N2CCN(CCCNC(=O)C3CC(=O)N(C4CCCC4)C3)CC2)cc1 (stereo not given) | n | n | n | n | x | x
CC(=O)c1ccc(NC(=S)Nc2cc([N+](=O)[O-])ccc2C)cc1 | n | n | n | 6.3 | n | n
O=C(Nc1ccc(Br)cc1)c1cc(S(=O)(=O)N2CCCC2)ccc1F | n | n | n | n | x | x
CC(=O)c1ccc(Nc2c(-c3ccccc3)c(=O)c2=O)cc1 | n | n | n | 5.4 | n | n
SMILES | FBW7 act | TEAD-YAP block | MITF inh | GPR151 activ | GPR151 confirm | GPR119 counter
CCOC(=O)C1(C)C/C(=N\NC(=O)c2ccccc2)C(=O)N1c1ccccc1 (stereo not given) | n | n | n | n | x | x
Cc1ccc(C2=NNC(c3ccncc3)S2)cc1 (stereo not given) | n | n | n | n | x | x
Cc1ccc(N(CC(=O)NCCC(C)C)C(=O)CCC(=O)Nc2ccccn2)cc1 | n | n | n | 6.3 | n | n
COc1ccc(C(=O)OCc2cccc(C(F)(F)F)c2)cc1S(=O)(=O)N1CCCC1 | n | n | n | n | x | x
CC1CCN(S(=O)(=O)c2ccc(NC(=O)CSc3nc4ccccc4o3)cc2)CC1 | n | n | n | 16.0 | n | n
COCc1cc(C)nc2sc3c(=O)n(-c4ccc(C(C)=O)cc4)nnc3c12 | n | n | n | 5.5 | n | n
COC(=O)c1ccc(NC(=O)CSc2nnc3[nH]c(=O)ccn23)cc1 | n | n | n | 6.3 | n | n
CC(=O)c1ccc(N2CCN(C(=O)Nc3cccc(F)c3)CC2)cc1 | n | n | n | 10.7 | n | n
CC(=O)Nc1ccc(NC(=O)C(C)Sc2ccccc2)cc1 (stereo not given) | n | n | n | 11 | n | n
O=C(COc1ccccc1F)Nc1nccs1 | n | n | n | n | x | x
CC(C)CCNC(=O)c1c(O)c2cccc3c2n(c1=O)CCC3 | n | n | n | n | x | x
CC(NC(=O)C1CC1)C(c1cccs1)N1CCN(c2ccccc2F)CC1 (stereo not given) | n | n | n | n | x | x
Cc1cc(SCc2ccc([N+](=O)[O-])cc2)n2ncnc2n1 | n | n | n | n | x | x
COc1ccc(Cl)cc1NC(=O)CN(C)CC(=O)Nc1ccc(Br)cc1 | n | n | n | 7.5 | n | n
CC(C)n1cnc2c(NCCN3CCOCC3)nc(Nc3ccc(-n4ccnc4)cc3)nc21 | n | n | n | 6.2 | n | n
CCOC(=O)C1CCCCN1Cc1cc(C)c(OC)cc1C (stereo not given) | n | n | n | 4.9 | n | n
COc1ccc(SCCC(=O)Nc2ccc3sc(C)nc3c2)cc1 | n | n | n | 6.2 | n | n
CCN(CC)c1nc(NCCCN2CCCC2=O)nc(NCCCN2CCCC2=O)n1 | n | n | n | n | x | x
O=[N+]([O-])c1cccnc1Nc1cccc(S(=O)(=O)Nc2ccc(Br)cc2)c1 | n | n | n | n | x | x
Cc1ccc(N2CCN(S(=O)(=O)c3cc(C(=O)Nc4cc(Cl)cc(Cl)c4)ccc3F)CC2C)cc1 (stereo not given) | n | n | n | 5.7 | n | n
O=C(NCc1cccs1)NC1CC(=O)N(c2cccc(F)c2)C1 (stereo not given) | n | n | n | 5.0 | n | n
Cc1ccc(NC(=O)Nc2nnc(COc3ccc(Br)cc3)s2)cc1 | n | n | n | n | x | x
Cc1ccc(-c2cn3c4c(=O)n(C)c(=O)n(C)c4nc3n2-c2ccccc2)cc1C | n | n | n | n | x | x
COc1cc(OC)cc(C(=O)N2CCN(Cc3ccc(C)cc3)CC2)c1 | n | n | n | n | x | x
O=[N+]([O-])c1cccc(CNc2cccc(F)c2)c1 | n | n | n | 10.6 | n | n
Cc1cc(C)nc(NC(N)=NCc2ccccc2)n1 | n | n | n | n | x | x
CCOC(=O)c1c(NC(=O)CSc2nnc(CNC(=O)c3ccco3)n2-c2cccc(C(F)(F)F)c2)sc2c1CCCC2 | n | n | n | n | x | x
[Zn+2].c1ccc2c(c1)-c1nc-2nc2[n-]c(nc3nc(nc4[n-]c(n1)c1ccccc41)-c1ccccc1-3)c1ccccc21 | n | n | n | 11 | n | n
CCN(CCCNC(=O)c1cc(-c2ccccn2)nc2ccccc12)c1cccc(C)c1 | n | n | n | 8.0 | n | n
CCOC(=O)CNC(=O)CSc1nnc(NC(=O)C(C)(C)C)s1 | n | n | n | 5.2 | n | n

Screens: PubChem BioAssay, The Scripps Research Institute Molecular Screening Center
